Results published in PubChem BioAssay (Tox21).
Inconclusive results are not listed. Entries that show only a call come without a potency. Unmarked numbers belong to inactive results. Active and inactive are the calls of the source. Calls follow the shape of the full dose curve.

Test: p53 small molecule agonists, cell-based qHTS assay: qHTS cell viability counter screen (AID 1963581); also: nearly all actives have a fitted effect of over 45% in size
Summary of the method: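 HCT-116 p53RE-bla cells, 4,000/well, plated 5 h before compound pin transfer; 16 h at 37 C; bla substrate 2 h RT; then CellTiter-Glo, 30 min RT, luminescence.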

Row | SMILES | Potency | activity change, negative = cytotoxicity
1 | CCCCCCC(CO)CCCC (configuration not stated) | inactive | 
2 | S=c1[nH][nH]c(=S)s1 | inactive | 
3 | O=C(Nc1cccc(C2=NCCN2)c1)Nc1cccc(C2=NCCN2)c1 |  | -8.13% [at 13.5 µM]
4 | c1cc2c3c(c1)ccc1cccc(c13)C2 | inactive | 
5 | CCOC(=O)C(O)c1ccccc1 (configuration not stated) | inactive | 
6 | Nc1cc([N+](=O)[O-])cc(Cl)c1O | inactive | 
7 | CC(C)NCC(O)COc1ccc(COCCOC(C)C)cc1 (configuration not stated) | inactive | 
